# Measured values as given in PubChem BioAssay (NCATS).
# Records with an inconclusive call do not appear. A call without a number means that no potency is given here. Active and inactive are the calls of the source. The call rests on the fitted dose curve; in most records, active means well fitted inhibition curve with a large enough effect; inconclusive means small, poorly fitted or top-dose-only effect; inactive means flat fitted curve, though single readings scatter.
# System: HEK293T
# Assay: qHTS assay to identify novel small-molecules to repurpose for Merkel cell carcinoma treatment (AID 1296009); further: nearly all actives have a fitted effect of over 60% in size
# Details: MCC and control cell lines, CellTiter-Glo viability, 72 h; at 44.8 µM (top of the series) unless noted
# How it was run: (§1)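 Viability readout: ATP luminescence (CellTiter-Glo) after 72 hr drug exposure at 37 degree celsius. Dose-response format was 8 points for NPC and 11 points for MIPE; data normalized to in-plate controls.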
# Potency means the concentration at half of the fitted maximal effect.
row,SMILES,outcome
1,CC(=O)Nc1ccc(OC[C@](C)(O)C(=O)Nc2ccc([N+](=O)[O-])c(C(F)(F)F)c2)cc1,inactive
2,O=C1C=CC[C@@H]2[C@H]3CCCN4CCC[C@@H](CN12)[C@@H]34,inactive
3,OCCCBr,inactive [at 92 µM]
4,Cc1ccccc1-n1c(Cn2cnc3c(N)ncnc32)nc2cccc(C)c2c1=O,inactive
5,c1cc2c(cc1[C@H]1OC[C@H]3[C@H]1CO[C@H]3c1ccc3c(c1)OCO3)OCO2,inactive
6,O=[N+]([O-])c1ccc([As](=O)(O)O)cc1,inactive

# System: MCC-13
# Assay: as above
# Details: MCC and control cell lines, CellTiter-Glo viability, 72 h; series mostly up to 46 µM
# How it was run: as §1
row,SMILES,Potency
1,CC(=O)Nc1ccc(OC[C@](C)(O)C(=O)Nc2ccc([N+](=O)[O-])c(C(F)(F)F)c2)cc1,inactive
2,CCCCCCCCCC(CC)c1ccc(S(=O)(=O)O)cc1 (configuration not stated),inactive
3,Nc1ccc(Sc2ccc(N)cc2)cc1,inactive
4,CC(O)CN1CCN(CC(=O)[O-])CCN(CC(=O)[O-])CCN(CC(=O)[O-])CC1.[Gd+3] (configuration not stated),inactive
5,CN1CCN(c2ccc([N+](=O)[O-])c3no[n+]([O-])c23)CC1,inactive
6,O=C(O)COc1nc(Cl)c(Cl)cc1Cl,inactive
7,CS(=O)(=O)c1ccc(C(=O)C2C(=O)CCCC2=O)c([N+](=O)[O-])c1,inactive
8,CCOP(=O)(NC(C)C)Oc1ccc(SC)c(C)c1 (configuration not stated),inactive
9,COC1=C[C@@H]2[C@@H]3Cc4ccc(OC)c(O)c4[C@]2(CCN3C)CC1=O,inactive
10,O=C1C=CC[C@@H]2[C@H]3CCCN4CCC[C@@H](CN12)[C@@H]34,inactive
11,CC(O)=C(C#N)C(=O)Nc1cc(Br)ccc1Br,inactive
12,O=C(NCC1CCOCC1)c1cnc(Nc2ccc(Cl)cc2Cl)nc1C(F)(F)F,inactive
13,CC(C)(O)C=CC(=O)[C@](C)(O)[C@H]1[C@H](O)C[C@]2(C)[C@@H]3CC=C4[C@@H](C=C(O)C(=O)C4(C)C)[C@]3(C)C(=O)C[C@@]12C,0.264 µM (active)
14,C=C1C[C@H]2[C@H]3CCC(=O)[C@@]3(C)CC[C@@H]2[C@@]2(C)C=CC(=O)C=C12,inactive
15,C[C@@H]1[C@H](O)[C@@H](C)C=CC=CCCC=CC=CC=CC=C[C@H](O[C@H]2O[C@@H](C)[C@H](O)[C@@H](N)[C@@H]2O)CC2O[C@](O)(C[C@@H](O)[C@H](O)CC[C@@H](O)C[C@@H](O)C[C@@H](O)CC(=O)O[C@H]1C)C[C@H](O)[C@H]2C(=O)O,inactive
16,COc1ccc(CC2NCCc3cc(OC)c(OC)cc32)cc1OC (configuration not stated),inactive

row,SMILES,Potency
1,C[C@H]1CCCC=CC2C[C@H](O)C[C@@H]2[C@H](O)C=CC(=O)O1 (some centres not stated),inactive
2,OCCCBr,inactive
3,CC(=O)[O][Hg][c]1ccccc1,1.06 µM (active)
4,CCN(CC)C(=O)c1ccc(C2=CC3(CCNCC3)Oc3cccc(O)c32)cc1,inactive
5,COc1ccc2c(c1)CN(C)CC2c1ccc(Cl)c(Cl)c1 (configuration not stated),inactive
6,c1cc2c(cc1[C@H]1OC[C@H]3[C@H]1CO[C@H]3c1ccc3c(c1)OCO3)OCO2,inactive
7,O=[N+]([O-])c1ccc([As](=O)(O)O)cc1,inactive
8,COCCOCCO,inactive
9,CC(N[C@H]1C[C@H]1c1ccccc1)c1ccc2c(c1)OCCO2 (some centres not stated),inactive
10,CC(=O)OCC1=C(C(=O)O)N2C(=O)[C@@H](N)[C@@H]2SC1,inactive
11,Cc1nc(-c2ccc(-c3ccc(C(=O)N4CCc5cc6c(cc54)C4(CCN(C)CC4)CO6)cc3)c(C)c2)no1,inactive
12,CC(C)(C)C(O)C(Oc1ccc(Cl)cc1)n1cncn1 (configuration not stated),inactive
13,Cc1c(C(=O)Nc2cccc(C(F)(F)F)c2)cc(-c2ccccc2)n1CCCN1CCOCC1,inactive
14,O=C1CCC[C@@H]2[C@H]3CCCN4CCC[C@@H](CN12)[C@@H]34,inactive
15,CC(C)(C)NC[C@H](O)c1ccc(O)cc1Cl,inactive

# System: MCC-26
# Assay: as above
# Details: MCC and control cell lines, CellTiter-Glo viability, 72 h; series mostly up to 46 µM
# How it was run: as §1
row,SMILES,Potency
1,CC(=O)Nc1ccc(OC[C@](C)(O)C(=O)Nc2ccc([N+](=O)[O-])c(C(F)(F)F)c2)cc1,inactive
2,CCCCCCCCCC(CC)c1ccc(S(=O)(=O)O)cc1 (configuration not stated),inactive
3,Nc1ccc(Sc2ccc(N)cc2)cc1,inactive
4,CN1CCN(c2ccc([N+](=O)[O-])c3no[n+]([O-])c23)CC1,inactive
5,O=C(O)COc1nc(Cl)c(Cl)cc1Cl,inactive
6,CO/C=C(/C(=O)OC)c1ccccc1Oc1cc(Oc2ccccc2C#N)ncn1,inactive
7,CS(=O)(=O)c1ccc(C(=O)C2C(=O)CCCC2=O)c([N+](=O)[O-])c1,inactive
8,CCOP(=O)(NC(C)C)Oc1ccc(SC)c(C)c1 (configuration not stated),inactive
9,COC1=C[C@@H]2[C@@H]3Cc4ccc(OC)c(O)c4[C@]2(CCN3C)CC1=O,inactive
10,O=C1C=CC[C@@H]2[C@H]3CCCN4CCC[C@@H](CN12)[C@@H]34,inactive
11,CC(O)=C(C#N)C(=O)Nc1cc(Br)ccc1Br,inactive
12,O=C(NCC1CCOCC1)c1cnc(Nc2ccc(Cl)cc2Cl)nc1C(F)(F)F,inactive
13,C[C@@H]1[C@H](O)[C@@H](C)C=CC=CCCC=CC=CC=CC=C[C@H](O[C@H]2O[C@@H](C)[C@H](O)[C@@H](N)[C@@H]2O)CC2O[C@](O)(C[C@@H](O)[C@H](O)CC[C@@H](O)C[C@@H](O)C[C@@H](O)CC(=O)O[C@H]1C)C[C@H](O)[C@H]2C(=O)O,inactive
14,COc1ccc(CC2NCCc3cc(OC)c(OC)cc32)cc1OC (configuration not stated),inactive
15,C[C@H]1CCCC=CC2C[C@H](O)C[C@@H]2[C@H](O)C=CC(=O)O1 (some centres not stated),inactive
16,OCCCBr,inactive
17,Cc1ccccc1-n1c(Cn2cnc3c(N)ncnc32)nc2cccc(C)c2c1=O,6.62 µM (active)
18,COc1ccc2c(c1)CN(C)CC2c1ccc(Cl)c(Cl)c1 (configuration not stated),inactive
19,O=[N+]([O-])c1ccc([As](=O)(O)O)cc1,inactive
20,COCCOCCO,inactive
21,CC(=O)OCC1=C(C(=O)O)N2C(=O)[C@@H](N)[C@@H]2SC1,inactive
22,CC(C)(C)C(O)C(Oc1ccc(Cl)cc1)n1cncn1 (configuration not stated),inactive
23,Cc1c(C(=O)Nc2cccc(C(F)(F)F)c2)cc(-c2ccccc2)n1CCCN1CCOCC1,inactive
24,O=C1CCC[C@@H]2[C@H]3CCCN4CCC[C@@H](CN12)[C@@H]34,inactive
25,CC(C)(C)NC[C@H](O)c1ccc(O)cc1Cl,inactive
